The target of assay [1] is Glucocorticoid receptor (Homo sapiens) (UniProt P04150). Kind of assay: qHTS assay for small molecule agonists of glucocorticoid receptor signaling (AID 588532; active = well fitted curve in the direction sought with a large enough effect in the signal ratio, with a control signal flat; the % refers to the signal ratio;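 also: 100% = dexamethasone at 0.1 µM and 0% = DMSO only wells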). The following applies: HeLa MMTV-bla, beta-lactamase ratio, agonist, 18 h; stronger effect = higher value; percent of dexamethasone control, DMSO zero. In a few lines:
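MMTV-bla HeLa, beta-lactamase reporter; medium with 1% charcoal/dextran-stripped FBS; cpds up to 92 uM, 18 h, 37 C; CCF4 readout 460/530 nm; Hill fit → EC50, efficacy vs 0.1 uM dexamethasone = 100%.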

For assay [2], the target named is Vitamin D3 receptor (Homo sapiens) (UniProt P11473). Kind of assay: qHTS assay for small molecule agonists of vitamin D receptor signaling (AID 588543). The settings on record: HEK293T VDR-UAS-bla, beta-lactamase ratio, 16 h; series mostly up to 76.8 µM. The procedure, abridged: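 Agonist-mode beta-lactamase reporter: HEK293T VDR-UAS-bla cells in charcoal-stripped 2% FBS, compound series 16 h 37 C, CCF4 2 h RT. EC50 from Hill fit, scaled against DMSO and 50 nM calcitriol control.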
On the technique in general: Quantitative high-throughput screening tests each substance at several concentrations.

Assay [3] addresses Glucocorticoid receptor (Homo sapiens) (UniProt P04150). Kind of assay: qHTS assay for small molecule antagonists of glucocorticoid receptor signaling (AID 588533; active = well fitted inhibition curve with a large enough effect in the signal ratio, with a control signal flat, not every such curve was filed as active; the % refers to the signal ratio;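 also: cells stimulated with 2 nM dexamethasone as agonist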; also: potency is read from the fitted curve at half-maximal effect). The settings on record: HeLa MMTV-bla, GRE beta-lactamase ratio, antagonist mode, 18 h; series mostly up to 76.8 µM. The procedure, abridged: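 Antagonist-mode qHTS: compound titrations added to GRE-bla HeLa cells, then dexamethasone 2 nM final; 18 h, 37 C. CCF4 FRET fluorescence normalized to dexamethasone and DMSO; IC50 from Hill fit.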

Assay [4] deals with Bile acid receptor (Homo sapiens) (UniProt Q96RI1). Kind of assay: qHTS assay for small molecule antagonists of farnesoid X receptor signaling (AID 588526). Also: potency is read from the fitted curve at half-maximal effect. The settings on record: HEK293T FXR-UAS-bla, beta-lactamase ratio, antagonist mode; series mostly up to 76.7 µM. The procedure, abridged:
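Concentration-response titrations were fitted to the Hill equation for half-maximal inhibition and maximal response, with data normalised to 50 uM chenodeoxycholic acid and DMSO control wells. Cells: FXR-UAS-bla HEK293T, dialyzed FBS.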

Assay [5] addresses Peroxisome proliferator-activated receptor gamma (Homo sapiens) (UniProt P37231). The assay can be described thus: qHTS assay for small molecule agonists of peroxisome proliferator-activated receptor gamma signaling (AID 588536; active = well fitted curve in the direction sought with a large enough effect in the signal ratio, with a control signal flat, not every such curve was filed as active; the % refers to the signal ratio). The settings on record: HEK293 PPARg-UAS-bla, beta-lactamase ratio, 16 h, percent of rosiglitazone response, DMSO as zero; series mostly up to 76.7 µM. In a few lines: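 Using GeneBLAzer HEK293 cells, response was quantified by CCF4 fluorescence and normalized between basal DMSO (0%) and rosiglitazone 2 uM (100%); curves yielded half-maximal stimulation concentration and efficacy.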

The target is the same in assay [6]. Kind of assay: qHTS assay for small molecule antagonists of peroxisome proliferator-activated receptor gamma signaling (AID 588537; active = well fitted inhibition curve with a large enough effect in the signal ratio, with a control signal flat, not every such curve was filed as active; the % refers to the signal ratio; also: potency is read from the fitted curve at half-maximal effect). The following applies: HEK293 PPARg-UAS-bla, beta-lactamase ratio, antagonist mode; series mostly up to 76.8 µM. In a few lines:
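Compounds are tested as concentration series for inhibition of rosiglitazone-driven (50 nM) reporter expression in GeneBLAzer PPAR-gamma-UAS-bla HEK293 cells. After 16 h at 37 C, CCF4 substrate is added for 2 h at room temperature and blue/green fluorescence is measured.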

Assay [7] concerns the target Vitamin D3 receptor (Homo sapiens) (UniProt P11473). The assay can be described thus: qHTS assay for small molecule antagonists of vitamin D receptor signaling (AID 588541). Also: potency is read from the fitted curve at half-maximal effect. The settings on record: HEK293T VDR-UAS-bla, beta-lactamase ratio, antagonist mode; series mostly up to 76.7 µM. The procedure, abridged: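 VDR-UAS-bla HEK293T cells (2000/well, 2% charcoal-stripped FBS) were treated with titrated compounds plus 1-alpha,25-dihydroxyvitamin D3 (50 nM or 3 nM final) for 16 h at 37 C. CCF4 beta-lactamase fluorescence was read; Hill fits gave IC50.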

Assay [8] is described as follows: qHTS assay for small molecule agonists of retinoid X receptor alpha signaling (AID 588544). The following applies: HEK293T RXRa-UAS-bla, beta-lactamase reporter, 18 h; 530 nm emission.
The nature of assay [9]: qHTS assay for small molecule antagonists of peroxisome proliferator-activated receptor delta signaling (AID 588535; active = well fitted inhibition curve with a large enough effect in the signal ratio, with a control signal flat, not every such curve was filed as active; the % refers to the signal ratio; also: potency is read from the fitted curve at half-maximal effect;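 as to max response: cells co-treated with a PPAR-delta agonist as stimulator during compound exposure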). The settings on record: HEK293T PPARd-UAS-bla, beta-lactamase FRET ratio, 18 h; 460 nm channel. The procedure, abridged: (§1)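 Inhibition of PPAR-delta response element-driven beta-lactamase expression is measured in HEK293T cells exposed to a compound titration series for 18 hrs at 37 C. Half-maximal inhibition comes from Hill equation fitting.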

The target of assay [10] is Peroxisome proliferator-activated receptor delta (Homo sapiens) (UniProt Q03181). The assay is described as above. The following applies: HEK293T PPARd-UAS-bla, beta-lactamase FRET ratio, 18 h; series mostly up to 76.7 µM. In a few lines: as §1
Sequence of Peroxisome proliferator-activated receptor delta (Homo sapiens) (Q03181 whole entry, looked up): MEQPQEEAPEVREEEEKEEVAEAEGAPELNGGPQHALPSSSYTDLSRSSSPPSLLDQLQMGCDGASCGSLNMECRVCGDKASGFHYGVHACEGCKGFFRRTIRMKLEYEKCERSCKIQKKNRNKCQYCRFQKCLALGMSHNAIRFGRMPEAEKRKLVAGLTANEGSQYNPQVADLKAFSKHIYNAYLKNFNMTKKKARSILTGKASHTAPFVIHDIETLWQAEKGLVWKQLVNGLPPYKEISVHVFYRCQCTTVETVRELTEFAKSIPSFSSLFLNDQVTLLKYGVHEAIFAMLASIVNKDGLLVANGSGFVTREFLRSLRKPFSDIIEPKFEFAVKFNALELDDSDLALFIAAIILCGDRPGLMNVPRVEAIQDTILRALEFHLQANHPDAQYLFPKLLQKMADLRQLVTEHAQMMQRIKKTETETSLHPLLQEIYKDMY

SMILES strings stand for the structures. Where “and” joins values, the source holds several entries; their conditions need not be identical. Identical values can stand only once. Results filed as inconclusive are left out. Calls of active or inactive are those of the source. Unless noted, calls follow the shape of the full dose curve. Numbered stars: 1 amine (or outer) side, 2 acyl side, 3 side chain; on linkers, the order of the positions; unused ones are H or OH. Bridge positions count the residues as written; N and C are the ends. Square brackets hold non-standard residues; d marks the D form. Peptide text beside a SMILES is read from it. I, II: the chains in the order shown. Actinocin(9to1) = Cc1c2oc3c(C)ccc(C(=O)[*:1])c3nc-2c(C(=O)[*:2])c(N)c1=O; NMeV = CN[C@H](C(=O)O)C(C)C; Sar = CNCC(=O)O

Sequence of Glucocorticoid receptor (Homo sapiens) (P04150 whole entry, looked up): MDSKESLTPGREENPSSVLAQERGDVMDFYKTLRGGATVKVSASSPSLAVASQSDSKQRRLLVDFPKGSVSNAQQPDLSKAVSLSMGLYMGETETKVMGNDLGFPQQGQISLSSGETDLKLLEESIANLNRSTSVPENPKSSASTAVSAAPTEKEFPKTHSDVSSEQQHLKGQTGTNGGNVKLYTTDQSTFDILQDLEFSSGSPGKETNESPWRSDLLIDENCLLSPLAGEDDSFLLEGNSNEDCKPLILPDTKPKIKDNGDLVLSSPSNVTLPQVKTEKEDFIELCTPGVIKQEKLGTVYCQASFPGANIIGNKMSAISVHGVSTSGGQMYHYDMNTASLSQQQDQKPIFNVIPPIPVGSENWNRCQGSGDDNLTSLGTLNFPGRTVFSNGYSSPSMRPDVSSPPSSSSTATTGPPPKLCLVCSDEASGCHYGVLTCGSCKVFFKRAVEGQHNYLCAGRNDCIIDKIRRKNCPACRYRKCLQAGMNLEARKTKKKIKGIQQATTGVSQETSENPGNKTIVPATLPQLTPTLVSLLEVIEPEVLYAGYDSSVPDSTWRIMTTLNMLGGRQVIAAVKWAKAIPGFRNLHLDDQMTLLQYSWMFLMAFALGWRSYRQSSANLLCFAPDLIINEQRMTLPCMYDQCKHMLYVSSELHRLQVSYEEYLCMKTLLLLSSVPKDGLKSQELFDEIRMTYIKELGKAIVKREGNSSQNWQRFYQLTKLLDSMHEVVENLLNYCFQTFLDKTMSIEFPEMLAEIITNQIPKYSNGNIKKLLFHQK
Sequence of Bile acid receptor (Homo sapiens) (Q96RI1 whole entry, looked up): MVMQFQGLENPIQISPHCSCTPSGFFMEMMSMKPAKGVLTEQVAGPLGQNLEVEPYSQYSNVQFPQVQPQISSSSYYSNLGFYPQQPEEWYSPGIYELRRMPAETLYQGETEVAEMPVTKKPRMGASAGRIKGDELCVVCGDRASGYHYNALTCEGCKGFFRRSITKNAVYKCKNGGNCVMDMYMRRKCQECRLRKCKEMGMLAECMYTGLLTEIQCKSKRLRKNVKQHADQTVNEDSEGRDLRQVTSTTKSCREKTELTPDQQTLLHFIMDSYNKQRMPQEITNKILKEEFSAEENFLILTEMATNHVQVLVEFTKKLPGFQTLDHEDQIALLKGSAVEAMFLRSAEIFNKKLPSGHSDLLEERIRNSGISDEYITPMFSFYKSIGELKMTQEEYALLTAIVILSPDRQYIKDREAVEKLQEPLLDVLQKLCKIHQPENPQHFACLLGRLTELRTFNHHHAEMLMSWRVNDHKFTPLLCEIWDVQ
Sequence of Peroxisome proliferator-activated receptor gamma (Homo sapiens) (P37231 whole entry, looked up): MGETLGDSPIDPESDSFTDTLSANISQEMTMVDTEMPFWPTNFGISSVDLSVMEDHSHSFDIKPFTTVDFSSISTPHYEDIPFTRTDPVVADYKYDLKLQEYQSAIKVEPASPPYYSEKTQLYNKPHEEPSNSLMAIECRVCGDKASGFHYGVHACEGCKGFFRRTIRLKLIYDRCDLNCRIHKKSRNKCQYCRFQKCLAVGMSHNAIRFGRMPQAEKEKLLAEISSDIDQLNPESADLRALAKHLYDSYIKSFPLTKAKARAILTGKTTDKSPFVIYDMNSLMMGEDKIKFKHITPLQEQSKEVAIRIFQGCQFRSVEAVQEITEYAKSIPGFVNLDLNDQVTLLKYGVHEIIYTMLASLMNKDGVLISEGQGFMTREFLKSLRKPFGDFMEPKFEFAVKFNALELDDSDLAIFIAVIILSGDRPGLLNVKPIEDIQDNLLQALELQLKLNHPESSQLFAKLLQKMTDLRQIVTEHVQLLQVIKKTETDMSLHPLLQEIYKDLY

For the compound `COC1=CC(=O)C[C@@H](C)[C@]12Oc1c(Cl)c(OC)cc(OC)c1C2=O`, the activation in assay [1] was -8.46% (inactive). Moreover, the result in [2] was inactive.
On to `Cc1c2oc3c(C)ccc(C(=O)N[C@@H]4C(=O)N[C@H](C(C)C)C(=O)N5CCC[C@H]5C(=O)N(C)CC(=O)N(C)[C@@H](C(C)C)C(=O)O[C@@H]4C)c3nc-2c(C(=O)N[C@@H]2C(=O)N[C@H](C(C)C)C(=O)N3CCC[C@H]3C(=O)N(C)CC(=O)N(C)[C@@H](C(C)C)C(=O)O[C@@H]2C)c(N)c1=O` (I: T[dV]P[Sar][NMeV] / II: T[dV]P[Sar][NMeV]; ester I:1-I:C, II:1-II:C; linker I:N-II:N via Actinocin(9to1)), for which the Potency in [3] was 126 nM (active) and 112 nM (active). In [2], the outcome was inactive.
Take `Cc1cc(=O)n(-c2ccccc2)n1C`: the Potency result in assay [4], in assay [6] and in [7] was “inactive” throughout. Moreover, the result in assay [5] and in assay [2] was inactive. The max response in assay [8] is -30.7%.
In the case of `CC(=O)Oc1ccc(C(c2ccc(OC(C)=O)cc2)c2ccccn2)cc1`, the result in assay [5] and in assay [2] was inactive. Moreover, the Potency result in assay [7] was “inactive”.
As to `CC(O)C(=O)O` (stereo not given), the Potency entry in assay [4], in assay [10] and in assay [7] was “inactive” throughout. Moreover, the max response in [9] is -0.0545%; in assay [8] it was -16.3%. Besides, the outcome in assay [2] was inactive.
Turning to `C[C@]12CC[C@@H]3c4ccc(O)cc4CC[C@H]3[C@@H]1CC[C@@H]2O`, the activation in [1] was -6.54% (inactive). The Potency in assay [3] was 7.08 µM (active); in [6] it was 39.8 µM (active). Besides, the Potency result in assay [7] was “inactive”. For the same compound, the outcome in assay [2] was inactive. Besides, the max response in [8] came to 6.82%.
Take `Oc1ccc(O)cc1`: the activation in assay [1] is -0.636% (inactive).
Regarding `CN(C)C(=S)SC(=S)N(C)C`, the Potency entry in assay [4], in assay [3], in assay [10], in [6] and in [7] was “inactive” throughout. For the same compound, the max response in assay [9] was 6.78%; in assay [8], 0.136%. Further, the outcome in assay [5] and in [2] was inactive.
`Nc1ccc(C(=O)O)cc1`: the Potency entry in assay [4], in [3], in [10] and in assay [6] was “inactive” throughout. Besides, the activation in assay [1] was -1.78% (inactive). Besides, the max response was 41.6% in assay [9] and 0.621% in assay [8]. Also, the result in assay [5] was inactive.
Take `COc1cccc2c1C(=O)c1c(O)c3c(c(O)c1C2=O)C[C@@](O)(C(=O)CO)C[C@@H]3O[C@H]1C[C@H](N)[C@H](O)[C@H](C)O1`: in assay [9], the max response was -92.6%. In assay [10], the Potency is 1.41 µM (active). Also, the outcome in assay [2] was inactive.
With `O=c1ccc2ccccc2o1`, the Potency entry in assay [4] and in assay [6] was “inactive” in each case. Moreover, in [5], the outcome was inactive. For the same compound, the max response in assay [8] was -0.417% and -9.49%.
In the case of `O=C(O)CCCCC(=O)O`, the Potency entry in assay [4], in assay [3], in assay [6] and in [7] was “inactive” throughout. In addition, in assay [1], the activation is 6.23% (inactive). The outcome in assay [5] and in assay [2] was inactive. For the same compound, the max response in assay [8] was -28.1%.
For `C[C@H]1C[C@H]2[C@@H]3CCC4=CC(=O)C=C[C@]4(C)[C@@]3(Cl)[C@@H](O)C[C@]2(C)[C@@]1(O)C(=O)CO`, the Potency result in assay [3], in assay [6] and in assay [7] was “inactive” in each case. Besides, the outcome in assay [5] and in [2] was inactive.
Consider `C=C(CC)C(=O)c1ccc(OCC(=O)O)c(Cl)c1Cl`, for which the activation in [1] was -8.92% (inactive).
On to `CC(O)(P(=O)(O)O)P(=O)(O)O`, for which, in assay [6], the Potency result is “inactive”. Also, the max response in [8] is -19.3%.
As for `CC(C)(Oc1ccc(Cl)cc1)C(=O)O`, the Potency result in [3], in assay [6] and in [7] was “inactive” each time. Also, the result in [5] and in assay [2] was inactive. The max response in [8] was -16.7%.
As to `Oc1c(Cl)cc(Cl)cc1Sc1cc(Cl)cc(Cl)c1O`, the result in assay [2] was inactive.
Consider `Oc1c(I)cc(Cl)c2cccnc12`, for which the Potency in assay [3] is 28.2 µM (active). Besides, the result in assay [2] was inactive.
Take `CCCCCCc1ccc(O)cc1O`: in assay [1], the activation is -1.17% (inactive) and 14.5% (inactive). In addition, the Potency entry in assay [3] and in [7] was “inactive” in each case. The result in [5] and in [2] was inactive. Besides, the max response in [8] is -14.8% and 0.183%.
As to `Oc1ccc(Cl)cc1Sc1cc(Cl)ccc1O`, the outcome in assay [5] and in [2] was inactive. Moreover, the Potency entry in assay [7] was “inactive”.
Turning to `O=C1OC(c2ccc(O)cc2)(c2ccc(O)cc2)c2ccccc21`, in [6], the Potency was 39.8 µM (active). In [7], the Potency result is “inactive”. Further, the outcome in assay [2] was inactive. For the same compound, in [8], the max response was 14.6% and 3.81%.
On to `CC/C(=C(/CC)c1ccc(O)cc1)c1ccc(O)cc1`, for which the Potency in assay [4] is 44.7 µM (active) and 39.8 µM (active). In [1], the activation is -20.1% (inactive). In assay [7], the Potency entry is “inactive”. Besides, the outcome in assay [2] was inactive. Moreover, the max response in assay [8] is -0.375%.
Regarding `NC(=NCCCCCCN=C(N)/N=C(\N)Nc1ccc(Cl)cc1)/N=C(\N)Nc1ccc(Cl)cc1`, the activation in assay [1] is -3.44% (inactive) and 1.22% (inactive). In addition, the Potency entry in assay [6] was “inactive”.
For the compound `CC(C)(C)CC(C)(C)c1ccc(OCCOCC[N+](C)(C)Cc2ccccc2)cc1`, the outcome in [5] and in [2] was inactive.
As to `COc1cccc2c1C(=O)c1c(O)c3c(c(O)c1C2=O)C[C@@](O)(C(C)=O)C[C@@H]3O[C@H]1C[C@H](N)[C@H](O)[C@H](C)O1`, the Potency in assay [7] is 8.91 µM (active).
On to `CN(C)/N=N/c1nc[nH]c1C(N)=O`, for which the Potency result in [4], in [10] and in assay [6] was “inactive” throughout. Besides, in assay [1], the activation is -5.55% (inactive). The results for the max response in assay [9] and in assay [8] were 24% and 27.5%, respectively. Also, in [5], the outcome was inactive.
As for `C=CCc1ccc(O)c(OC)c1`, the max response in [9] is 11.6% and 2.37%; in [8], -13.4% and -16.3%. Besides, the Potency entry in [10] and in [6] was “inactive” in each case. For the same compound, the result in [5] was inactive.
